Source: PubChem BioAssay
JMJD2A Tudor: qHTS Assay for Inhibitors of JMJD2A-Tudor Domain. AlphaScreen JMJD2A-Tudor / H3K4me3 peptide binding. Lysine-specific demethylase 4A (Homo sapiens), O75164. 4.4% of 390,000 active. Potency, µM (highest dose often 114 µM), for the others: top-dose activity change, negative = inhibition, actives largely listed as inhibitors. AID 504339, 2011; further: on the % scale 0 is the no-effect control and ±100 the full control effect; nearly all actives have a fitted effect of over 50% in size
GLS inh: qHTS for Inhibitors of Glutaminase (GLS) | GLS enzymatic activity, qHTS titration | Potency, µM (titrated, usually from 45.5 µM), for inactives: at the highest dose activity change, negative = inhibition, usual class: inhibitors | 0.21% of 410,000 active | AID 624170, 2012; further: on the % scale 0 is the no-effect control and ±100 the full control effect
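Human kidney-isoform GLS in 45 mM KH2PO4 pH 8.2, 0.02% Tween-20, with compound, started with 1mM L-Glutamine (added stock). Glutamate oxidase/HRP/Amplex red coupled fluorescence read at start and after 30 min at RT.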
G9a inh: qHTS Assay for Inhibitors of Histone Lysine Methyltransferase G9a. Potency, µM (titrated, usually from 102 µM), inactives show at the top dose activity, negative = inhibition, most hits filed as inhibitors. 8.8% of 350,000 active. Histone-lysine N-methyltransferase EHMT2 (Homo sapiens), Q96KQ7. G9a H3K9 monomethylation, AlphaScreen, 2 h; further: on the % scale 0 is the no-effect control and ±100 the full control effect; nearly all actives have a fitted effect of over 75% in size
Target sequence (Q96KQ7 913-1193 limits assumed): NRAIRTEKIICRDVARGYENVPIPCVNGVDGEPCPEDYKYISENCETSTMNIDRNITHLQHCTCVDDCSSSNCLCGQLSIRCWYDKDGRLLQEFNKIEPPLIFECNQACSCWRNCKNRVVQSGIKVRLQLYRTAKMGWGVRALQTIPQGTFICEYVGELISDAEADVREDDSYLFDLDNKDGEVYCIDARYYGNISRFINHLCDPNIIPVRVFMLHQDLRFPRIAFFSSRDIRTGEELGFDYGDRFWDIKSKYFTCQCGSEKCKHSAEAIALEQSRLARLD
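AlphaScreen detection with an anti-monomethyl H3K9 antibody quantified product after a 2 h room-temperature reaction containing 500 nM biotinylated H3K9 peptide, 20 µM SAM and 20 nM enzyme, which had been preincubated 15 min with compound.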
L3MBTL1 block: qHTS Assay for the Inhibitors of L3MBTL1. 0.66% of 230,000 active. AlphaScreen L3MBTL1–H3K9me1 peptide binding. Lethal(3)malignant brain tumor-like protein 1 (Homo sapiens), Q9Y468. Potency, µM (series often up to 57.1 µM), without a hit: top-dose activity, negative = inhibition, hits mostly inhibitors; further: on the % scale 0 is the no-effect control and ±100 the full control effect; nearly all actives have a fitted effect of over 60% in size
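AlphaScreen assay: L3MBTL1 (50 nM final) was preincubated 30 min at room temperature with biotinylated H3(1-15)K9me1 peptide (75 nM final), then 30 min with library compounds; streptavidin donor and nickel chelate acceptor beads (10 ug/mL final) added, 30 min dark.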
HP1b binding inh: HTS for Inhibitors of HP1-beta Chromodomain Interactions with Methylated Histone Tails; 0.56% of 390,000 active; Chromobox protein homolog 1 (Homo sapiens), P83916; AlphaScreen HP1-beta / biotin-H3K9me3 peptide binding; Potency, µM (titrated, usually from 114 µM), for the others: at the highest dose activity change, negative = inhibition, actives largely listed as inhibitors; further: nearly all actives have a fitted effect of over 70% in size
Target sequence (P83916 whole entry, looked up): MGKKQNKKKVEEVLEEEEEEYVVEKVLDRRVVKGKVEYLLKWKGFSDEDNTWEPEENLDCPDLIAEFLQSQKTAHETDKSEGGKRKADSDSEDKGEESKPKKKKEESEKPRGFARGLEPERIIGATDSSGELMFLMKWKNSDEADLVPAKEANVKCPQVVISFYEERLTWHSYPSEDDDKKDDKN
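HP1-beta protein (50 nM final) preincubated 30 min at room temperature with biotinylated H3(1-18)K9me3 peptide (50 nM) in PBS pH 7.4, 0.01% Tween-20, then compound added for 30 min. AlphaScreen streptavidin donor/nickel chelate acceptor beads (10 ug/mL final), 30 min dark, luminescence read.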
BAZ2B inh: qHTS Assay for Inhibitors of BAZ2B | Bromodomain adjacent to zinc finger domain protein 2B (Homo sapiens), Q9UIF8 | AlphaScreen BAZ2B-H3K14Ac peptide displacement | Potency, µM (titrated, usually from 114 µM), for the others: at the top dose activity change, negative = inhibition, most hits filed as inhibitors | 4.4% of 360,000 active | AID 504333, 2011; further: on the % scale 0 is the no-effect control and ±100 the full control effect; nearly all actives have a fitted effect of over 60% in size
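Protein-peptide AlphaScreen: BAZ2B 50 nM, b-H3K14Ac 50 nM, 1x PBS pH 7.4 + 0.01% Tween-20. Preincubation 30 min RT; cpd 30 min RT (top 110 uM); beads 20 min RT, light-protected.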
Starred values were filed as active, the others as inactive; ? = inconclusive; · = no result given; ! = not active in a repeat; [ ] = remark or other dose. An excerpt weighted towards active compounds, which were near 10% of everything screened. The call rests on the fitted dose curve; in most records, active means well fitted curve in the direction sought with a large enough effect; inconclusive means small, poorly fitted or top-dose-only effect, or another doubt; inactive means no such curve, though single readings can be large; an effect the other way counts as inactive or inconclusive. Potency means the concentration at half of the fitted maximal effect.

SMILES	JMJD2A Tudor	GLS inh	G9a inh	L3MBTL1 block	HP1b binding inh	BAZ2B inh
CNc1ncnc2c1ncn2[C@H]1C[C@H](OP(=O)(O)O)[C@@H](COP(=O)(O)O)O1	·	·	20µM*!	·	·	·
CC(=O)Nc1ccc(-c2nnc(SCC(=O)c3ccc4c(c3)Cc3ccccc3-4)n2C)cc1	35µM*	0%	22µM*	-6%	5%	1%
CCN(CC)CCN(C(=O)c1ccc2c(c1)OCCO2)c1nc2c(Cl)cccc2s1	?	2%	50µM*	·	-15%	?
O=C(O)c1ccc(-c2ccccn2)s1	-3%	24%	?	11%	26%	-19%
CCCC(=O)n1nc(-c2ccccc2)nc1SC	27%	0%	1.1µM*	10%	120%	58%
CCCCS(=N)(=O)CC[C@H](N)C(=O)O (stereo not given in full)	·	·	10µM*!	·	·	·
CCC(C)NC(=O)Nc1ccc(Br)cc1 (stereo not given)	-1%	0%	-2%	7%	40%	-13%
Cc1ccc(-c2cnc(SCC(=O)N3CCCc4ccccc43)n2C)cc1	?	-9%	11µM*	?	?	28µM*
COc1ccc(C(=O)Nc2nnc(SCc3cc(=O)c4cccc(F)c4[nH]3)s2)cc1	-17%	6%	-3%[59 µM]	·	19%[57 µM]	10%
Brc1ccccc1OCCN1CCOCC1	3.2µM*	-7%	25µM*	1%	?	?
COc1ccc(/C=N/NC(=O)c2cc(OC)c(OC)c(OC)c2)cc1CN1CCc2cc(OC)c(OC)cc2C1C (stereo not given)	-25%	-2%	?	·	10%	-16%
Cc1ccc(N2CC3=C(C2=O)C(c2ccc(Br)cc2)NC(=O)N3C)cc1 (stereo not given)	-7%	-1%	-5%[59 µM]	·	37%	-24%
O=[N+]([O-])c1ccccc1/C=C/C=N/N1CCCCC1	18µM*	4%	40µM*	·	50µM*	20µM*
COC(=O)Oc1nsnc1N1CCOCC1	89µM*	-22%	2.8µM*	7%	?	-5%
O=c1cc(O)c2sc(Nc3ccc(Cl)c(F)c3)nc2[nH]1	-26%	?	?	·	0%	?
COc1cccc(CN(C(=O)c2oc3ccccc3c2C)C2CCS(=O)(=O)C2)c1 (stereo not given)	-13%	0%	-10%[59 µM]	·	16%	-15%
Cc1ccc(CNC(=O)CNS(=O)(=O)c2cccs2)cc1	-2%	-9%	11%[59 µM]	·	27%[57 µM]	-1%
CCC(=O)Nc1cc(NC(=O)CSc2ncc(-c3ccc(F)cc3)n2Cc2ccco2)ccc1C	?	7%	?	-10%	-12%	·
O=[N+]([O-])c1ccc(O)c(C=Nc2ccc3oc(Cc4ccc(Cl)cc4)nc3c2)c1	·	·	28µM*	-21%	·	?
NC(=O)CC(NC(=O)c1cccc(Br)c1)c1ccc(N2CCCCCC2)c([N+](=O)[O-])c1 (stereo not given)	?	-2%	·	-27%	-9%	?
CCCc1c(C(=O)N/N=C/C2CC=CCC2)nnn1-c1nonc1N (stereo not given)	·	1%	·	·	·	·
O=S(=O)(O)c1cc(Cl)cc(N=Nc2ccc(O)cc2O)c1O	20µM*	7%	·	·	?	·
COc1ccc(OC)c2sc(N3CCN(C(=O)C(C)(C)C)CC3)nc12	-16%	6%	-29%[59 µM]	·	15%	-9%
CCN1c2ccccc2-c2nc(SCC(=O)NCc3ccccc3)ncc2S1(=O)=O	-1%	-11%	1%[59 µM]	·	29%	0%
O=c1[nH]c(/C=C/c2ccc(Cl)cc2Cl)c([N+](=O)[O-])c(=O)[nH]1	-21%	-3%	?	-8%	6%	56µM*
SMILES	JMJD2A Tudor	GLS inh	G9a inh	L3MBTL1 block	HP1b binding inh	BAZ2B inh
CCOc1ccc(NC(=O)CSc2nnc(-c3ccc(C)cc3)c(-c3ccc(C)cc3)n2)cc1	?	2%	-27%[59 µM]	·	3%	-13%
CC(C)C(CC(=O)NCc1ccco1)c1ccco1 (stereo not given)	-28%	?	40µM*	-15%	10%	?
CCC(=O)N1CCc2cc(CNS(=O)(=O)c3ccccc3F)ccc21	9%	-14%	2%[59 µM]	·	28%[57 µM]	6%
CCCc1nc2c(C)ccc(C)c2c(N)c1CC	2.8µM*	-7%	?	-6%	?	-28%
CCOc1cc(CNCCc2ccc(S(N)(=O)=O)cc2)ccc1OCC(=O)NC1CCCCC1	-17%	1%	-48%[59 µM]	·	19%	0%
COCCCNC(=S)N/N=C/c1ccccc1O	56µM*	31%	·	?	43%	10µM*
COc1cc2[nH]c(=S)n(CCN3CCOCC3)c(=O)c2cc1OC	32µM*	12%	?	-6%	-1%	?
COc1ccc(NC(=O)c2ocnc2C)cc1OC	-28%	4%	-2%[59 µM]	2%	-24%	-2%
O=C(NCCO)Nc1ccc2nc(-c3ccco3)c(-c3ccco3)nc2c1	·	·	·	0.71µM*	·	3.2µM*
COc1ccccc1C(=O)NCCOc1ccc(C(C)(C)C)cc1	24%	-7%	71%	4%	78%	14%
Brc1ccc2c(c1)OCCOCCOCCOCCOCCO2	3%	-2%	9%[59 µM]	-3%	35%	0%
Cn1cc(CC(=O)NCCCN2CCCC2)c2ccccc21	-33%	0%	56µM*	·	33%	-29%
CCCCc1c(O)n(-c2ccccc2)[nH]c1=O	·	·	11µM*	·	·	·
CC(C)(C)c1csc(NC(=O)c2cccs2)n1	3%	-4%	?	-13%[11.4 µM]	4%	-4%
O=C(CN1CCN(Cc2ccc3c(c2)OCO3)CC1)N1CCc2[nH]c3ccc(F)cc3c2C1	?	-4%	?	-6%	-25%	?
S=c1[nH]nc(-c2ccccc2Cl)n1/N=C/C=C/c1ccco1	16µM*	-15%	1.1µM*	-7%	-25%	?
